Reference: PubChem BioAssay AID1159580 (chemical genetic matrix, 2015)
The whole screen tested about 5,500 compounds, of which about 2,000 (36%) were called active. Another 18% or so got no clear call; they are omitted. The list shows a part of the results. A number with no mark means an inactive call. Rule as the data show it: active = normalized growth mostly below about 0.91 (no sharp cut-off); inconclusive = no clear call, values can overlap the other calls; inactive = mostly above about 0.92.

Assay: chemical genetic growth profiling, strain panel (AID 1159580);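 also: tested at 20 µM; growth read once vehicle control cultures reached saturation at 30 °C; 1 = growth at the plate median or of vehicle wells; lower values mean less growth of the strain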
Conditions: growth OD
[1] = S. cerevisiae deletion strains, locus YDL101C, strain DUN1, active compounds read low
[2] = S. cerevisiae deletion strains, locus YHR030C, strain SLT2, active compounds read low

**Q.** With `COc1cc(C(=O)Oc2c(Cl)cc(Cl)cc2C=Nc2cccc(C(F)(F)F)c2)cc(OC)c1OC` as the compound, how does the normalized growth (S. cerevisiae deletion strains, locus YAR019C, strain CDC15, active compounds read low) read?
**A.** 0.977

**Q.** What about the normalized growth (S. cerevisiae deletion strains, locus YBL105C, strain PKC1, active compounds read low) of the same compound?
**A.** 0.976

**Q.** And the normalized growth (S. cerevisiae deletion strains, locus YBR135W, strain CKS1, active compounds read low)?
**A.** 0.971

**Q.** What about the normalized growth (S. cerevisiae deletion strains, locus YBR136W, strain MEC1, active compounds read low) of the same compound?
**A.** 0.973

**Q.** What about the normalized growth (S. cerevisiae deletion strains, locus YBR160W, strain CDC28, active compounds read low) of the same compound?
**A.** 0.968

**Q.** And the normalized growth (S. cerevisiae deletion strains, locus YDL017W, strain CDC7, active compounds read low)?
**A.** 0.974

**Q.** And the normalized growth (S. cerevisiae deletion strains, locus YDL028C, strain MPS1, active compounds read low)?
**A.** 0.962

**Q.** What about the normalized growth [1] of the same compound?
**A.** 0.986

**Q.** What about the normalized growth (S. cerevisiae deletion strains, locus YDL108W, strain KIN28, active compounds read low) of the same compound?
**A.** 0.966

**Q.** What about the normalized growth (S. cerevisiae deletion strains, locus YDL132W, strain cdc53, active compounds read low) of the same compound?
**A.** 0.963

**Q.** And the normalized growth (S. cerevisiae deletion strains, locus YDL214C, strain PRR2, active compounds read low)?
**A.** 0.627 (active)

**Q.** What about the normalized growth (S. cerevisiae deletion strains, locus YDR052C, strain DBF4, active compounds read low) of the same compound?
**A.** 0.983

**Q.** What about the normalized growth (S. cerevisiae deletion strains, locus YDR054C, strain cdc34, active compounds read low) of the same compound?
**A.** 0.959

**Q.** What about the normalized growth (S. cerevisiae deletion strains, locus YDR226W, strain ADK1, active compounds read low) of the same compound?
**A.** 0.965

**Q.** What about the normalized growth (S. cerevisiae deletion strains, locus YDR477W, strain SNF1, active compounds read low) of the same compound?
**A.** 0.589 (active)

**Q.** What about the normalized growth (S. cerevisiae deletion strains, locus YER123W, strain YCK3, active compounds read low) of the same compound?
**A.** 0.422 (active)

**Q.** What about the normalized growth (S. cerevisiae deletion strains, locus YER133W, strain GLC7, active compounds read low) of the same compound?
**A.** 0.585 (active)

**Q.** What about the normalized growth (S. cerevisiae deletion strains, locus YFL009W, strain cdc4, active compounds read low) of the same compound?
**A.** 0.957

**Q.** What about the normalized growth (S. cerevisiae deletion strains, locus YFL029C, strain CAK1, active compounds read low) of the same compound?
**A.** 0.978

**Q.** What about the normalized growth (S. cerevisiae deletion strains, locus YFR003C, strain YPI1, active compounds read low) of the same compound?
**A.** 0.972

**Q.** And the normalized growth (S. cerevisiae deletion strains, locus YFR019W, strain FAB1, active compounds read low)?
**A.** 0.702 (active)

**Q.** And the normalized growth (S. cerevisiae deletion strains, locus YFR028C, strain CDC14, active compounds read low)?
**A.** 0.951

**Q.** What about the normalized growth (S. cerevisiae deletion strains, locus YGR040W, strain KSS1, active compounds read low) of the same compound?
**A.** 0.636 (active)

**Q.** And the normalized growth (S. cerevisiae deletion strains, locus YGR052W, strain FMP48, active compounds read low)?
**A.** 0.556 (active)

**Q.** What about the normalized growth (S. cerevisiae deletion strains, locus YGR092W, strain DBF2, active compounds read low) of the same compound?
**A.** 0.308 (active)

**Q.** What about the normalized growth [2] of the same compound?
**A.** 0.363 (active)

**Q.** And the normalized growth (S. cerevisiae deletion strains, locus YHR079C, strain IRE1, active compounds read low)?
**A.** 0.388 (active)

**Q.** What about the normalized growth (S. cerevisiae deletion strains, locus YHR082C, strain KSP1, active compounds read low) of the same compound?
**A.** 0.484 (active)

**Q.** And the normalized growth (S. cerevisiae deletion strains, locus YHR205W, strain SCH9, active compounds read low)?
**A.** 0.465 (active)

**Q.** And the normalized growth (S. cerevisiae deletion strains, locus YIL147C, strain SLN1, active compounds read low)?
**A.** 0.972

**Q.** And the normalized growth (S. cerevisiae deletion strains, locus YJL095W, strain BCK1, active compounds read low)?
**A.** 0.421 (active)

**Q.** And the normalized growth (S. cerevisiae deletion strains, locus YJL128C, strain PBS2, active compounds read low)?
**A.** 0.917

**Q.** What about the normalized growth (S. cerevisiae deletion strains, locus YJL157C, strain FAR1, active compounds read low) of the same compound?
**A.** 0.617 (active)

**Q.** And the normalized growth (S. cerevisiae deletion strains, locus YJR016C, strain ILV3, active compounds read low)?
**A.** 0.986

**Q.** What about the normalized growth (S. cerevisiae deletion strains, locus YJR066W, strain TOR1 (second series), active compounds read low) of the same compound?
**A.** 0.775

**Q.** What about the normalized growth (S. cerevisiae deletion strains, locus YJR066W, strain TOR1, active compounds read low) of the same compound?
**A.** 0.368 (active)

**Q.** What about the normalized growth (S. cerevisiae deletion strains, locus YKL048C, strain ELM1, active compounds read low) of the same compound?
**A.** 0.78 (active)

**Q.** What about the normalized growth (S. cerevisiae deletion strains, locus YKL067W, strain YNK1, active compounds read low) of the same compound?
**A.** 0.605 (active)

**Q.** And the normalized growth (S. cerevisiae deletion strains, locus YKL101W, strain HSL1, active compounds read low)?
**A.** 0.648 (active)

**Q.** And the normalized growth (S. cerevisiae deletion strains, locus YKL193C, strain SDS22, active compounds read low)?
**A.** 0.971

**Q.** What about the normalized growth (S. cerevisiae deletion strains, locus YKL203C, strain TOR2, active compounds read low) of the same compound?
**A.** 0.693 (active)

**Q.** What about the normalized growth (S. cerevisiae deletion strains, locus YLR113W, strain HOG1, active compounds read low) of the same compound?
**A.** 0.488 (active)

**Q.** What about the normalized growth (S. cerevisiae deletion strains, locus YLR133W, strain CKI1, active compounds read low) of the same compound?
**A.** 0.626 (active)

**Q.** What about the normalized growth (S. cerevisiae deletion strains, locus YLR403W, strain SFP1, active compounds read low) of the same compound?
**A.** 0.473 (active)

**Q.** What about the normalized growth (S. cerevisiae deletion strains, locus YML070W, strain DAK1, active compounds read low) of the same compound?
**A.** 0.583 (active)

**Q.** And the normalized growth (S. cerevisiae deletion strains, locus YMR001C, strain CDC5, active compounds read low)?
**A.** 0.975

**Q.** What about the normalized growth (S. cerevisiae deletion strains, locus YMR205C, strain PFK2 (second series), active compounds read low) of the same compound?
**A.** 0.656 (active)

**Q.** What about the normalized growth (S. cerevisiae deletion strains, locus YMR277W, strain FCP1, active compounds read low) of the same compound?
**A.** 0.97

**Q.** What about the normalized growth (S. cerevisiae deletion strains, locus YNL006W, strain LST8, active compounds read low) of the same compound?
**A.** 0.981

**Q.** And the normalized growth (S. cerevisiae deletion strains, locus YNL020C, strain ARK1, active compounds read low)?
**A.** 0.594 (active)

**Q.** And the normalized growth (S. cerevisiae deletion strains, locus YNL161W, strain CBK1, active compounds read low)?
**A.** 0.977

**Q.** What about the normalized growth (S. cerevisiae deletion strains, locus YNL183C, strain NPR1, active compounds read low) of the same compound?
**A.** 0.497 (active)

**Q.** And the normalized growth (S. cerevisiae deletion strains, locus YNL207W, strain RIO2, active compounds read low)?
**A.** 0.982

**Q.** And the normalized growth (S. cerevisiae deletion strains, locus YNL222W, strain SSU72, active compounds read low)?
**A.** 0.969

**Q.** And the normalized growth (S. cerevisiae deletion strains, locus YNL307C, strain MCK1 (second series), active compounds read low)?
**A.** 0.555 (active)

**Q.** What about the normalized growth (S. cerevisiae deletion strains, locus YOL078W, strain AVO1, active compounds read low) of the same compound?
**A.** 0.969

**Q.** What about the normalized growth (S. cerevisiae deletion strains, locus YOL136C, strain PFK27, active compounds read low) of the same compound?
**A.** 0.548 (active)

**Q.** And the normalized growth (S. cerevisiae deletion strains, locus YOR061W, strain CKA2, active compounds read low)?
**A.** 0.576 (active)

**Q.** What about the normalized growth (S. cerevisiae deletion strains, locus YOR119C, strain RIO1, active compounds read low) of the same compound?
**A.** 0.597 (active)

**Q.** And the normalized growth (S. cerevisiae deletion strains, locus YOR231W, strain MKK1, active compounds read low)?
**A.** 0.465 (active)

**Q.** What about the normalized growth (S. cerevisiae deletion strains, locus YOR329C, strain SCD5, active compounds read low) of the same compound?
**A.** 0.978

**Q.** What about the normalized growth (S. cerevisiae deletion strains, locus YPL031C, strain PHO85, active compounds read low) of the same compound?
**A.** 0.574 (active)

**Q.** What about the normalized growth (S. cerevisiae deletion strains, locus YPL153C, strain RAD53, active compounds read low) of the same compound?
**A.** 0.578 (active)

**Q.** What about the normalized growth (S. cerevisiae deletion strains, locus YPL204W, strain HRR25, active compounds read low) of the same compound?
**A.** 0.562 (active)

**Q.** And the normalized growth (S. cerevisiae deletion strains, locus YPL209C, strain IPL1, active compounds read low)?
**A.** 0.976

**Q.** And the normalized growth (S. cerevisiae deletion strains, locus YPL256C, strain CLN2, active compounds read low)?
**A.** 0.443 (active)

**Q.** And the normalized growth (S. cerevisiae deletion strains, locus YPR025C, strain CCL1, active compounds read low)?
**A.** 0.966

**Q.** What about the normalized growth (S. cerevisiae deletion strains, locus YPR106W, strain ISR1, active compounds read low) of the same compound?
**A.** 0.965

**Q.** What about the normalized growth (S. cerevisiae deletion strains, locus YPR111W, strain DBF20, active compounds read low) of the same compound?
**A.** 0.931

**Q.** And the normalized growth (S. cerevisiae deletion strains, strain NNK1, active compounds read low)?
**A.** 0.98

**Q.** And the normalized growth (S. cerevisiae deletion strains, strain TSCII, active compounds read low)?
**A.** 0.967

**Q.** Which results are given for `COC(=O)c1cc(OC)c(OC)cc1NS(=O)(=O)c1ccc(C)cc1`?
**A.** normalized growth (S. cerevisiae deletion strains, locus YAL013W, strain DEP1, active compounds read low): 1.01; normalized growth (S. cerevisiae deletion strains, locus YBR229C, strain ROT2, active compounds read low): 0.996; normalized growth [1]: 0.994; normalized growth (S. cerevisiae deletion strains, locus YDR150W, strain NUM1, active compounds read low): 0.933; normalized growth (S. cerevisiae deletion strains, locus YEL061C, strain CIN8, active compounds read low): 1.01; normalized growth (S. cerevisiae deletion strains, locus YGR078C, strain PAC10, active compounds read low): 0.989; normalized growth [2]: 0.959; normalized growth (S. cerevisiae deletion strains, locus YHR087W, strain rtc3, active compounds read low): 1; normalized growth (S. cerevisiae deletion strains, locus YJR043C, strain POL32, active compounds read low): 0.985; normalized growth (S. cerevisiae deletion strains, locus YJR075W, strain HOC1, active compounds read low): 0.991; normalized growth (S. cerevisiae deletion strains, locus YKL190W, strain CNB1, active compounds read low): 1; normalized growth (S. cerevisiae deletion strains, locus YLR039C, strain RIC1, active compounds read low): 0.961; normalized growth (S. cerevisiae deletion strains, locus YLR058C, strain SHM2 (second series), active compounds read low): 1.01; normalized growth (S. cerevisiae deletion strains, locus YLR085C, strain ARP6, active compounds read low): 1.03; normalized growth (S. cerevisiae deletion strains, locus YLR262C, strain YPT6, active compounds read low): 0.891; normalized growth (S. cerevisiae deletion strains, locus YML094W, strain GIM5, active compounds read low): 1.03; normalized growth (S. cerevisiae deletion strains, locus YMR219W, strain ESC1, active compounds read low): 1; normalized growth (S. cerevisiae deletion strains, locus YMR263W, strain SAP30, active compounds read low): 0.971; normalized growth (S. cerevisiae deletion strains, locus YMR307W, strain GAS1, active compounds read low): 0.959; normalized growth (S. cerevisiae deletion strains, locus YNL153C, strain GIM3, active compounds read low): 0.987; normalized growth (S. cerevisiae deletion strains, locus YNL298W, strain CLA4 (second series), active compounds read low): 0.962; normalized growth (S. cerevisiae deletion strains, locus YNL322C, strain KRE1, active compounds read low): 1; normalized growth (S. cerevisiae deletion strains, locus YNR030W, strain Alg12, active compounds read low): 0.996; normalized growth (S. cerevisiae deletion strains, locus YPL055C, strain LGE1, active compounds read low): 0.894; normalized growth (S. cerevisiae deletion strains, locus YPL241C, strain CIN2, active compounds read low): 1.01; normalized growth (S. cerevisiae deletion strains, locus YPR135W, strain CTF4, active compounds read low): 0.93; normalized growth (S. cerevisiae strains, strain wild type, active compounds read low): 0.99
